{
  "source": "ChEMBL document CHEMBL3988442",
  "about": "“University of Dundee, Small-Polar-MMV Screening Library” (2021)",
  "data": [
    {"biological_target": "Shiga toxin 2 (Escherichia coli O157:H7) (UniProt P09385+P09386)", "assay": "E. coli 0.157:H7 Shiga Toxin SOP - stx2 screening assay", "type": "functional", "design": "scale not given: direction of the effect not stated beside the values", "details": "30 µM", "units": {"Percent Effect": "%"}, "values": [
      {"smiles": "Cc1nn(C)c(C)c1C1COCCN1C(=O)c1cnc(N)c(Cl)c1", "note": "(centres undefined)", "Percent Effect": -23.7},
      {"smiles": "Cc1nc(CC(=O)N2CCCCC2c2ccn3ccnc3n2)cs1", "note": "(centres undefined)", "Percent Effect": 4.13},
      {"smiles": "COCCn1ccc2cc(NC(C)=O)ccc21", "Percent Effect": -9.31},
      {"smiles": "CCc1noc(CN2CCN(C(=O)N(C)C)CC2)n1", "Percent Effect": 5.9}
    ]}
  ]
}
